Results on 32 molecules are retold here after PubChem BioAssay AID2061166 (Soto Lab, Mitchell Center for Alzheimers Disease and …, 2025).

Structures are written as SMILES. Activity calls are given as the source filed them.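 The calls were made as follows: active = mean tau seeding fluorescence area under 1% of vehicle, meaning inhibition above a set limit; inactive = the rest.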

Sequence of Microtubule-associated protein tau (Homo sapiens) (P10636 whole entry, looked up): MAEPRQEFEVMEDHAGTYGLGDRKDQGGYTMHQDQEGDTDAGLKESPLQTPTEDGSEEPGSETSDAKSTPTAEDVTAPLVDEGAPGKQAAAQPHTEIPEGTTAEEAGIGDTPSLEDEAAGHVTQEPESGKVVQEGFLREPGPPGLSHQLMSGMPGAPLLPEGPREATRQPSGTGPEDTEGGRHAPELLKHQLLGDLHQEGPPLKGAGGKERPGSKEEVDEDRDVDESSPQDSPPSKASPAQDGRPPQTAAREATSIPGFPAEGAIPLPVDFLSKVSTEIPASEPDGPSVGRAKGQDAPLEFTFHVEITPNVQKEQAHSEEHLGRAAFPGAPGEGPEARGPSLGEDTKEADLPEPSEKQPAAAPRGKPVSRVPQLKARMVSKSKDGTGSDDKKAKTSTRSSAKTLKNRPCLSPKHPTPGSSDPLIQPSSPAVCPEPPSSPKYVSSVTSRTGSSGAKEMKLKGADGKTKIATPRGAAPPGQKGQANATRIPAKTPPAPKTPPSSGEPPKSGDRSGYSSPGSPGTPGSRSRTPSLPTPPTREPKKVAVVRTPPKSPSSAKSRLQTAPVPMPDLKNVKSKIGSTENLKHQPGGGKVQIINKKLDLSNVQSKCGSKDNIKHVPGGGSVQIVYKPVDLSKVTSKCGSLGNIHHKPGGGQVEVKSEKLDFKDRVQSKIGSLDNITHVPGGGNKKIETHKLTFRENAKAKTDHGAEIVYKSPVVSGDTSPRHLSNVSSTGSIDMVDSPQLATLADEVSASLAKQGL

This test addresses Microtubule-associated protein tau (Homo sapiens) (UniProt P10636). Kind of test: inhibitors of seeded tau aggregation, primary screen, biochemical, seed amplification, ThT fluorescence (AID 2061166). The conditions noted are these: Recombinant tau seeded by AD brain, ThT fluorescence AUC; at 100 µM; hits give high values.
With `CCOc1nc2cccc(C(=O)O)c2n1Cc1ccc(-c2ccccc2-c2nn[nH]n2)cc1`, the inhibition is 36.2% (inactive).
Take `CCCOC(C(=O)OC1CCN(C)CC1)(c1ccccc1)c1ccccc1`: the inhibition was 26.4% (inactive).
The result for `C[N+](C)(C)CCO` reads 13.4% (inactive); that for `O=C(OC1CN2CCC1CC2)N1CCc2ccccc2C1c1ccccc1` (configuration not stated), -37.8% (inactive); that for `C[N+](C)=c1ccc2nc3ccc(N)cc3sc-2c1`, 100% (active).
The result for `Cc1ccsc1C(=CCCN1CCCC(C(=O)O)C1)c1sccc1C` (configuration not stated) reads 3.27% (inactive); that for `CN(CCOc1ccc(CC2SC(=O)NC2=O)cc1)c1ccccn1` (configuration not stated), -61% (inactive).
`O=c1c(-c2ccc(O)cc2)coc2cc(O)cc(O)c12`: the inhibition was -59.4% (inactive).
The result for `Cn1cnc2c(F)c(Nc3ccc(Br)cc3Cl)c(C(=O)NOCCO)cc21` reads -4.66% (inactive); that for `CNC(=O)c1cc(Oc2ccc(NC(=O)Nc3ccc(Cl)c(C(F)(F)F)c3)cc2)ccn1`, -11% (inactive); that for `OC(c1cc(C(F)(F)F)nc2c(C(F)(F)F)cccc12)C1CCCCN1` (configuration not stated), 66.4% (inactive).
The result for `Cc1ccc(Nc2c(F)cccc2Cl)c(CC(=O)O)c1` reads 11.4% (inactive); that for `COC1CC2CCC(C)C(O)(O2)C(=O)C(=O)N2CCCCC2C(=O)OC(C(C)CC2CCC(O)C(OC)C2)CC(=O)C(C)/C=C(\C)C(O)C(OC)C(=O)C(C)CC(C)/C=C/C=C/C=C/1C` (configuration not stated), 14% (inactive); that for `Cc1c(N)c(=O)n(-c2ccccc2)n1C`, 0.254% (inactive).
Under `O=C(CCCCCCC(=O)Nc1ccccc1)NO` stands -65.2% (inactive); under `Oc1cc(O)c2c(c1)OC(c1ccc(O)c(O)c1)C(O)C2` (configuration not stated), 88.6% (inactive).
For the molecule `CC(=O)NC(CS)C(=O)O` (configuration not stated), the inhibition is 5.01% (inactive).
Under `CS(=O)(=O)OCCCCOS(C)(=O)=O` stands -40% (inactive).
For the molecule `CO/N=C(\C(=O)NC1C(=O)N2C(C(=O)[O-])=C(C[N+]3(C)CCCC3)CSC12)c1csc(N)n1` (configuration not stated), the inhibition was 53.1% (inactive).
Under `CCCCN1CCCCC1C(=O)Nc1c(C)cccc1C` (configuration not stated) stands 7.03% (inactive).
As to `NS(=O)(=O)Cc1noc2ccccc12`, the inhibition is 18.2% (inactive).
Turning to `COc1ccc(C2CNC(=O)C2)cc1OC1CCCC1` (configuration not stated), the inhibition was 16.3% (inactive).
For `COC(=O)C1=COC(OC2OC(CO)C(O)C(O)C2O)C2C1CC(O)C2C` (configuration not stated), the inhibition is -52.1% (inactive).
Take `NC(=O)NO`: the inhibition is -49.7% (inactive).
With `NC(=O)OCC(COC(N)=O)c1ccccc1`, the inhibition was -8.84% (inactive).
Consider `CCC1=CC2CN(C1)Cc1c([nH]c3ccccc13)C(C(=O)OC)(c1cc3c(cc1OC)N(C)C1C(O)(C(=O)OC)C(OC(C)=O)C4(CC)C=CCN5CCC31C54)C2` (configuration not stated), for which the inhibition was 27% (inactive).
The result for `NC(=O)c1cn(Cc2c(F)cccc2F)nn1` reads -11.5% (inactive).
Under `Cc1ncc(CO)c(CO)c1O` (tested in a mixture with another compound) stands 21.6% (inactive); under `CN(C)CCCN1c2ccccc2Sc2ccc(Cl)cc21`, 25.9% (inactive).
Under `CCC(=O)NCCC1CCc2ccc3c(c21)CCO3` (configuration not stated) stands -20.8% (inactive); under `CN(C)CCC=C1c2ccccc2CCc2ccccc21`, 13.9% (inactive); under `C#Cc1cccc(Nc2ncnc3cc(OCCOC)c(OCCOC)cc23)c1`, -11.4% (inactive).

What is called inhibition is the relative decrease from the control value, in per cent.
